Source: PubChem BioAssay
TAR Tat displ – HIV-1 TAR-Tat binding disruption; z-score (no concentration beside the values); HIV-1 TAR RNA, Tat peptide displacement FRET; hits give high values; actives 0.6% (n = 100,000); active = z-score of 3 or more in at least 2 runs
CDC25B CDK2 inh – human CDC25B-CDK2/CyclinA binding inhibition; P30305+P24941; HTRF CDC25B-CDK2/CyclinA binding, anti-His/anti-Flag; hits give high values; actives 0.72% (n = 94,000); AID 1259370; z-score (concentration not given with the values); in the data active = z-score above about 3.2
Active calls of the source: *; x = no result given. Shown are actives, neighbours in structure and some others; about 0.93% of the full set was active somewhere.

SMILES	TAR Tat displ	CDC25B CDK2 inh
O=C1CC(c2ccco2)Cc2[nH]c(=O)c(-c3nc(-c4ccc(Br)cc4)cs3)cc21 (stereo not drawn)	3.7*	8.2*
O=C1CCSc2c1cccc2C(=O)N1CCOCC1	1.3	x
Cc1c(C(=O)O)sc2ncnc(NCC3CCCO3)c12 (stereo not drawn)	2.1	x
Cc1ccccc1-n1nnc(-c2nc(-c3ccc(F)cc3)no2)c1N	0.9	x
CCOCCOC(NC(=O)OCC)(C(F)(F)F)C(F)(F)F	x	0.73
O=C(CSc1ncnc2c1sc1cccc(F)c12)NCCc1ccco1	12*	x
COc1ccc(C2C3=C(CCCC3=O)Nc3nc(SCc4ccc(F)cc4)nn32)cc1 (stereo not drawn)	0.42	-1.4
CCCNC(=S)Nc1ccc2nc3c4ccccc4c4ccccc4c3nc2c1	x	11*
N#CC1=C2SCN(Cc3ccco3)CN2C(=O)CC1c1cccs1 (stereo not drawn)	1.2	2.5
NC(N)=NS(=O)(=O)c1ccc(N/C=C\C(=O)c2ccc(F)cc2)cc1	x	-1.6
O=c1ccc2cc(S(=O)(=O)N3CCc4ccccc4C3)ccc2[nH]1	0.24	x
O=C(CSc1ncc(S(=O)(=O)c2ccccc2)c(=O)[nH]1)Nc1ccc(F)cc1F	0.36	-2
CCOC(=O)C1CCN(C(=O)C(C)n2ncn3cccc3c2=O)CC1 (stereo not drawn)	1.4	-2.5
O=C(Nc1cccc2nsnc12)c1cccc(-n2cnnc2)n1	14*	x
Cc1cc(C)n2c(SCc3ccc(C(=O)c4ccccc4)cc3)nnc2n1	1.5	8.3*
O=C(c1ccc(SCCN2CCOCC2)nc1)N1CCC(N2CCCCC2)CC1	1.9	x
CCN(CC)CCCN(C)C(=O)Cn1ncc2c(=O)oc3ccc(C)cc3c21	0.13	-0.63
COc1ccc(-n2c(C)c3c(C)nn4cc(-c5ccc(C)o5)cc4c3c2C)cc1	16*	7.2*
COc1ccccc1Nc1nc(-c2cc3c(ccc4ccccc43)oc2=O)cs1	x	-1
O=C(NCCc1ccsc1)c1c2c(nc3ccccc13)C(=O)N(C1CCCCC1)C2	-0.48	x
C(=C\c1nc2ccccc2n1CCOc1ccccc1)/c1ccco1	-6.2	0.36
Cc1ccc(S(=O)(=O)n2c(=O)oc3cc(Cl)ccc32)cc1	0.03	0.1
CC1Cc2cc(S(=O)(=O)N3CCCC(C(=O)N4CCCC4)C3)ccc2N1C(=O)C1CC1 (stereo not drawn)	0.42	x
O=C1c2ccccc2-c2c1cccc2C(=O)N1CCOCC1	-0.31	17*
Cc1cc(CSCC(=O)NCc2ccco2)cs1	0.45	x
SMILES	TAR Tat displ	CDC25B CDK2 inh
CCN1CCN(c2cc(NCC(=O)O)c3c4c(onc24)-c2ccccc2C3=O)CC1	0.3	0.53
CCc1ccc(C2Nc3cccc4cccc(c34)N2)cc1	35*	-1.1
CC(C)Nc1cc(N2CCN(C)CC2)c2noc3c2c1C(=O)c1ccccc1-3	9.7*	1.5
Cc1noc2ncnc(N3CCCC(C(=O)N4CCCCC4)C3)c12 (stereo not drawn)	0.75	x
COc1ccc2c(c1)c1nc(SCc3cccnc3)n(CCO)c(=O)c1n2C	1.6	0.65
CSc1nc(=O)c2c(n1C)NC(=O)CC2c1cccc(F)c1F (stereo not drawn)	0.45	-0.08
O=S(=O)(CCN(C1CCCCC1)S(=O)(=O)c1ccc(C2CCCCC2)cc1)N1CCNCC1	0.73	x
COc1cc2c(NC3CCN(C(C)C)CC3)nc(C3CCCCC3)nc2cc1OCCCN1CCCC1	0.21	x
O=C1C=C(NCCc2ccccc2)CC(c2ccco2)C1 (stereo not drawn)	24*	-0.39
N#CC1=C2N=C(N)c3ccccc3N2C2=C(C(=O)CCC2)C1c1ccccc1Cl (stereo not drawn)	-1.2	-0.95
O=C(NCCO)c1ccc2nc3c4ccccc4c4ccccc4c3nc2c1	x	8.2*
Cn1ccnc1SCC(O)c1ccc2c(c1)OCO2 (stereo not drawn)	-0.04	-0.87
Cc1cc2c(cc3n2CC(C)(C(=O)NC2CCCCC2)N(C(C)C)C3=O)o1 (stereo not drawn)	7.2*	x
CCc1cccc2c1N[C@@H](c1ccc(C(=O)O)cc1)[C@H]1CC=C[C@@H]21	x	-0.09
Cc1cccc(N2CCN(Cc3csc(C)c3C)CC2)c1C	1.7	x
O=C1CCC(=O)N1CCn1c2ccc(Br)cc2c2nc3ccccc3nc21	2.4	-2.5
COc1ccc(-c2nc(N3CCCC3)nc3n[nH]c(N)c23)cc1	x	0.12
COc1cc(C)c(Cl)cc1S(=O)(=O)N1CCN(c2cc(N3CCCC3)nc(C)n2)CC1	0.69	0.05
O=C(NCCCO)Nc1ccc2nc(-c3ccccc3)c(-c3ccccc3)nc2c1	x	-0.48
O=C(O)CN1C(=O)/C(=C\c2ccc(-c3cccc4c3C(=O)c3ccccc3C4=O)o2)SC1=S	x	10*
O=C1C=CC2=C3c4cc(O)c(O)cc4CC3(O)COC2=C1O (stereo not drawn)	20*	x
CCOC(=O)Cn1c2ccc(Cl)cc2c2nc3ccccc3nc21	0.94	19*
O=C(c1noc2c1CCc1sccc1-2)N1CCN(c2ccc(Cl)cc2)CC1	0.2	x
Cc1ccc(C2CC(=O)N3CN(C)CSC3=C2C#N)cc1 (stereo not drawn)	0.37	0.82
CCn1c(C)c(C)c2cc(C(=O)NCC3CCCO3)ccc21 (stereo not drawn)	-2.1	x
SMILES	TAR Tat displ	CDC25B CDK2 inh
CN(C)c1ccc(C2Nc3ccccc3NC3=C2C(=O)CC(c2cccs2)C3)cc1 (stereo not drawn)	0.13	7.4*
CCOc1ccc(-c2csc(-c3cc4c([nH]c3=O)CC(c3ccco3)CC4=O)n2)cc1 (stereo not drawn)	-5.3	19*
COc1cc(O)c2c(c1)oc(=O)c1c3cc(O)c(O)cc3oc21	38*	x
CC1(C(=O)NC2CCCCC2)Cn2c(cc3occc32)C(=O)N1CCN1CCOCC1 (stereo not drawn)	4*	x
CSc1sc(SC)c(CCl)c1CCl	x	1.6
Cc1ccc([C@@H]2Nc3c(F)cccc3[C@@H]3C=CC[C@@H]32)cc1	x	-1.8
Cc1ccc2c(CC(=O)Nc3sc4c(c3C(=O)NCC3CCCO3)CCC4)coc2c1C (stereo not drawn)	1.3	-1.1
COc1cccc(C2CC(=O)N3CN(Cc4ccccc4)CSC3=C2C#N)c1 (stereo not drawn)	-0.29	5.2*
O=C(Nc1ccc2oc(-c3cccc(F)c3)nc2c1)c1ccc([N+](=O)[O-])o1	22*	2.5
Cc1cc(C)c2nc(C)cc(Nc3ccc(N(C)C)cc3)c2c1	3.6	-2.8
O=c1c(-c2cc(O)c(O)c(O)c2)coc2cc(O)c(O)c(O)c12	26*	x
COc1cccc(-c2nc(-c3cccs3)c(-c3cccs3)[nH]2)c1	x	-1.6
O=C1c2ccccc2-c2onc3c(N4CCCC4)cc(NCCO)c1c23	-5.9	-1.1
COc1ccc(CN2CSC3=C(C#N)C(c4cccc(OC)c4)CC(=O)N3C2)cc1 (stereo not drawn)	-0.14	7.6*
O=c1c2c(nc3cc(-c4ccccc4)[nH]n13)CCCC2	x	1
Cc1c(C2CCN(S(=O)(=O)c3cn(C)cn3)CC2)c2ccccc2n1Cc1cccc(F)c1	1.4	x
O=C1CCCc2cc(S(=O)(=O)NCCCN3CCOCC3)ccc2N1	1.5	x
COc1ccc(OC)c(-n2c(N)c(C(=O)Nc3ccccc3OC)sc2=S)c1	0.16	-0.1
CCOc1cccc(-c2cc(C(=O)Nc3ccc4c(c3)OCCO4)c3ccccc3n2)c1	x	-3.4
CCOc1cc(C2CC(=O)N3CN(C4CCCCC4)CSC3=C2C#N)ccc1O (stereo not drawn)	0.91	3.4*
O=C(Nc1ccc(Br)cc1)c1cccc(-n2cnnc2)n1	0.73	x
COc1ccc(N)cc1-n1c(C)ccc1C	10*	1.9
CCc1ccc(C(=O)CC2(O)C(=O)N(C(C)C)c3ccccc32)cc1 (stereo not drawn)	-0.46	16*
